According to PubChem BioAssay AID1159580 (chemical genetic matrix, 2015):
“And” between values parts separate entries of the source, which are not always exact repeats. Identical values can stand only once. About 2,000 (36%) of roughly 5,500 compounds were called active. About 18% were inconclusive and are not listed. Cut-off read from the data, not from the text of the source: active = normalized growth mostly below about 0.91 (no sharp cut-off); inconclusive = no clear call, values can overlap the other calls; inactive = mostly above about 0.92. The list shows a part of the results.

Assay: chemical genetic growth profiling, strain panel (AID 1159580);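 note: tested at 20 µM; growth read once vehicle control cultures reached saturation at 30 °C; 1 = growth at the plate median or of vehicle wells; lower values mean less growth of the strain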
Details: S. cerevisiae deletion strains, growth OD

Measured: normalized growth

C=C(C)C1Cc2c(ccc3c(=O)c4c(oc23)COc2cc(OC)c(OC)cc2-4)O1 (stereo unspecified)
inactive: locus YAL021C, strain ccr4, active compounds read low 1.01 | locus YAL026C, strain drs2, active compounds read low 0.999 | locus YAL030W, strain snc1, active compounds read low 0.987 | locus YBL061C, strain skt5, active compounds read low 0.999 | locus YBR009C, strain hhf1, active compounds read low 1 | locus YBR021W, strain FUR4, active compounds read low 1.05 | locus YBR023C, strain chs3, active compounds read low 0.998 | locus YBR171W, strain sec66, active compounds read low 0.99 | locus YBR229C, strain ROT2, active compounds read low 1 | locus YBR231C, strain swc5, active compounds read low 1.01 | locus YBR279W, strain paf1, active compounds read low 1 | locus YCL011C, strain gbp2, active compounds read low 0.989 | locus YCL016C, strain dcc1, active compounds read low 0.995 | locus YCL029C, strain bik1, active compounds read low 1 | locus YCL061C, strain MRC1, active compounds read low 0.996 | locus YCL069W, strain vba3, active compounds read low 0.999 | locus YCR088W, strain abp1, active compounds read low 0.996 | locus YDL005C, strain med2, active compounds read low 0.997 | locus YDL035C, strain GPR1, active compounds read low 1.04 | locus YDL040C, strain nat1, active compounds read low 0.991 | locus YDL074C, strain BRE1, active compounds read low 1.04 | locus YDL101C, strain DUN1, active compounds read low 0.994 | locus YDL134C, strain PPH21, active compounds read low 1.01 | locus YDL185W, strain tfp1, active compounds read low 0.956 | locus YDL192W, strain arf1, active compounds read low 1.03 | locus YDR001C, strain nth1, active compounds read low 1 | locus YDR069C, strain doa4, active compounds read low 1 | locus YDR101C, strain arx1, active compounds read low 1.04 | locus YDR137W, strain rgp1, active compounds read low 0.926 | locus YDR150W, strain NUM1, active compounds read low 0.989 | locus YDR159W, strain sac3, active compounds read low 1.01 | locus YDR162C, strain NBP2, active compounds read low 1.04 | locus YDR195W, strain ref2 0.998 | locus YDR297W, strain sur2, active compounds read low 0.995 | locus YDR318W, strain mcm21, active compounds read low 1.01 | locus YDR334W, strain swr1, active compounds read low 0.982 | locus YDR335W, strain msn5, active compounds read low 1 | locus YDR388W, active compounds read low 0.997 | locus YDR392W, strain spt3, active compounds read low 0.982 | locus YDR502C, strain sam2, active compounds read low 1.01 | locus YEL003W, strain gim4, active compounds read low 0.991 | locus YEL037C, strain rad23, active compounds read low 0.997 | locus YEL061C, strain CIN8 (second series), active compounds read low 1 | locus YEL061C, strain CIN8, active compounds read low 1 | locus YER015W, strain faa2, active compounds read low 1 | locus YER016W, strain bim1, active compounds read low 0.994 | locus YER110C, active compounds read low 1 | locus YER111C, strain swi4, active compounds read low 1.01 | locus YER155C, strain BEM2 (second series), active compounds read low 1.01 | locus YER155C, strain BEM2, active compounds read low 0.99 | locus YER167W, strain BCK2, active compounds read low 0.988 | locus YFR010W, strain ubp6, active compounds read low 0.988 | locus YGL078C, strain dbp3, active compounds read low 0.987 | locus YGL086W, strain mad1, active compounds read low 0.995 | locus YGL167C, strain pmr1, active compounds read low 1.01 | locus YGL173C, strain kem1, active compounds read low 0.996 | locus YGL227W, strain vid30, active compounds read low 1.01 | locus YGL240W, strain doc1, active compounds read low 1.01 | locus YGL248W, strain PDE1, active compounds read low 0.999 | locus YGL253W, strain hxk2, active compounds read low 1 | locus YGR135W, strain pre9, active compounds read low 0.983 | locus YGR229C, strain SMI1, active compounds read low 0.988 | locus YGR252W, strain gcn5, active compounds read low 1.06 | locus YHR013C, strain ard1, active compounds read low 1.01 | locus YHR027C, strain rpn1, active compounds read low 0.99 | locus YHR030C, strain SLT2, active compounds read low 0.973 and 1.01 | locus YHR079C, strain IRE1 (second series), active compounds read low 1 | locus YHR079C, strain IRE1, active compounds read low 1.06 | locus YHR094C, strain hxt1, active compounds read low 0.979 | locus YHR129C, strain ARP1, active compounds read low 1.01 | locus YHR142W, strain chs7, active compounds read low 1.01 | locus YHR200W, strain rpn10, active compounds read low 1.01 | locus YIL066C, strain RNR3, active compounds read low 1 | locus YIL073C, strain SPO22, active compounds read low 0.927 | locus YIL125W, strain kgd1, active compounds read low 0.998 | locus YIR030C, strain dcg1, active compounds read low 0.999 | locus YJL092W, strain hpr5, active compounds read low 0.993 | locus YJL095W, strain BCK1 (second series), active compounds read low 0.998 | locus YJL095W, strain BCK1, active compounds read low 1.03 and 1.01 | locus YJL115W, strain asf1, active compounds read low 0.974 | locus YJL129C, strain trk1, active compounds read low 0.993 | locus YJL134W, strain LCB3, active compounds read low 0.998 | locus YJL154C, strain vps35, active compounds read low 0.99 | locus YJL164C, strain tpk1, active compounds read low 1 | locus YJL166W, strain qcr8, active compounds read low 1.01 | locus YJL168C, strain set2, active compounds read low 0.998 | locus YJL187C, strain SWE1 (second series), active compounds read low 0.995 | locus YJL187C, strain SWE1, active compounds read low 1.01 | locus YJR043C, strain POL32, active compounds read low 1.04 | locus YJR066W, strain TOR1, active compounds read low 0.986 | locus YKL009W, strain mrt4, active compounds read low 1 | locus YKL068W, active compounds read low 0.982 | locus YKL085W, strain MDH1 (second series), active compounds read low 0.997 | locus YKL085W, strain MDH1, active compounds read low 0.997 | locus YKL160W, strain elf1, active compounds read low 1.01 | locus YKL190W, strain CNB1, active compounds read low 0.992 | locus YKR001C, strain vps1, active compounds read low 1.03 | locus YKR026C, strain gcn3, active compounds read low 0.999 | locus YKR091W, strain srl3, active compounds read low 0.999 | locus YLL001W, strain dnm1, active compounds read low 0.995 | locus YLL026W, active compounds read low 0.993 | locus YLL041C, strain sdh2, active compounds read low 0.978 | locus YLR027C, strain aat2, active compounds read low 0.986 | locus YLR039C, strain RIC1, active compounds read low 0.99 | locus YLR058C, strain SHM2, active compounds read low 1.02 | locus YLR102C, strain apc9, active compounds read low 0.993 | locus YLR113W, strain HOG1, active compounds read low 0.992 | locus YLR221C, strain rsa3, active compounds read low 1 | locus YLR258W, strain gsy2, active compounds read low 0.991 | locus YLR262C, strain YPT6 (second series), active compounds read low 1 | locus YLR262C, strain YPT6, active compounds read low 0.969 | locus YLR268W, strain sec22, active compounds read low 1.04 | locus YLR320W, strain mms22, active compounds read low 1.02 | locus YLR330W, strain CHS5, active compounds read low 1 | locus YLR342W, strain FKS1 (second series), active compounds read low 1.06 | locus YLR342W, strain FKS1, active compounds read low 1 | locus YLR357W, strain rsc2, active compounds read low 1.02 | locus YLR370C, strain arc18, active compounds read low 1.01 | locus YLR371W, strain rom2, active compounds read low 0.98 | locus YLR384C, strain iki3, active compounds read low 1 | locus YLR418C, strain cdc73, active compounds read low 1.05 | locus YML016C, strain PPZ1, active compounds read low 0.999 | locus YML032C, strain rad52, active compounds read low 1.01 | locus YML120C, strain ndi1, active compounds read low 1.01 | locus YML124C, strain tub3, active compounds read low 0.992 | locus YMR058W, strain fet3, active compounds read low 1 | locus YMR078C, strain ctf18, active compounds read low 0.998 | locus YMR125W, strain sto1, active compounds read low 0.998 | locus YMR129W, active compounds read low 0.996 | locus YMR205C, strain PFK2, active compounds read low 1.02 | locus YMR223W, strain ubp8, active compounds read low 1.01 | locus YMR231W, strain pep5, active compounds read low 0.996 | locus YMR307W, strain GAS1, active compounds read low 1.18 | locus YNL067W, strain RPL9B, active compounds read low 0.984 | locus YNL071W, strain lat1, active compounds read low 0.981 | locus YNL153C, strain GIM3, active compounds read low 0.991 | locus YNL183C, strain NPR1, active compounds read low 0.988 | locus YNL209W, strain ssb2, active compounds read low 0.999 | locus YNL233W, strain BNI4, active compounds read low 1.03 | locus YNL248C, strain rpa49, active compounds read low 0.991 | locus YNL250W, strain rad50, active compounds read low 0.962 | locus YNL271C, strain bni1, active compounds read low 0.99 | locus YNL298W, strain CLA4, active compounds read low 1 | locus YNL307C, strain MCK1, active compounds read low 0.993 | locus YNL322C, strain KRE1 (second series), active compounds read low 1 | locus YNL322C, strain KRE1, active compounds read low 0.999 | locus YNR049C, strain mso1, active compounds read low 1 | locus YNR052C, strain pop2, active compounds read low 0.991 | locus YOL012C, strain htz1 1.59 | locus YOL147C, strain pex11, active compounds read low 0.992 | locus YOR001W, strain rrp6, active compounds read low 0.99 | locus YOR061W, strain CKA2, active compounds read low 1 | locus YOR069W, strain VPS5, active compounds read low 0.996 | locus YOR070C, strain gyp1, active compounds read low 0.99 | locus YOR080W, strain dia2, active compounds read low 1 | locus YOR083W, strain WHI5, active compounds read low 1.01 | locus YOR106W, strain vam3, active compounds read low 1.02 | locus YOR136W, strain idh2, active compounds read low 1 | locus YOR144C, strain elg1, active compounds read low 0.999 | locus YOR184W, strain ser1, active compounds read low 1.07 | locus YOR231W, strain MKK1, active compounds read low 1.03 | locus YOR265W, strain rbl2, active compounds read low 0.993 | locus YOR270C, strain vph1, active compounds read low 1 | locus YOR290C, strain snf2, active compounds read low 0.998 | locus YOR316C, strain cot1, active compounds read low 0.982 | locus YPL051W, strain arl3, active compounds read low 1.01 | locus YPL078C, strain atp4, active compounds read low 1.01 | locus YPL106C, strain sse1, active compounds read low 0.992 | locus YPL240C, strain hsp82, active compounds read low 0.976 | locus YPL241C, strain CIN2, active compounds read low 0.991 | locus YPL256C, strain CLN2, active compounds read low 1.03 | locus YPR119W, strain clb2, active compounds read low 0.988 | locus YPR141C, strain kar3, active compounds read low 0.974 | locus YPR163C, strain tif3, active compounds read low 0.974 | locus YPR167C, strain met16, active compounds read low 1.01 | strain wtn01, active compounds read low 1.03
